This is an account of results in paper PMC7862700, “An all-to-all approach to the identification of sequence-specific readers for epigenetic DNA modifications on cytosine”.

Holding throughout (test): DAPPL (digital affinity profiling via proximity ligation, sequencing); 10 mM Tris-HCl pH 7.5, 50 mM NaCl, 1 mM DTT, 4% glycerol, room temperature, 30 min; GST-TFs on glutathione beads, 16-mer random dsDNA library, 0.1% formaldehyde crosslink after washing; high values mean tight binding
For one experiment, the target named is T1, FEV (Homo sapiens, UniProt Q99581 1-238).
T1 sequence: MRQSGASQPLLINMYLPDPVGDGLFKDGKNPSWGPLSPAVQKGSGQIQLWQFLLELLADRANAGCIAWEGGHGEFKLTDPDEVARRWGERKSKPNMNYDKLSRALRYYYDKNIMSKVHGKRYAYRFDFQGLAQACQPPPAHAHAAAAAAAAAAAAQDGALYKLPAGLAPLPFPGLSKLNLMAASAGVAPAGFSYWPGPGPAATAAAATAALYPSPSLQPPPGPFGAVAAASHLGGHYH
Conditions: protein: recombinant; tags: N-terminal GST; dsDNA, one strand shown. An outline of the steps: (§1)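 After expression in yeast as GST fusions, human transcription factors were bound to glutathione beads, DNA-barcoded and mixed with a tag-only sample. The pools were incubated with 200 nmole of a 16-mer random double-stranded DNA library in Tris/NaCl/DTT/glycerol buffer (30 min, room temperature), washed and crosslinked with 0.1% formaldehyde. Proximity ligation with BsaI/T4 ligase ran for 1 h at 37 °C, before PCR amplification and sequencing on an Illumina NextSeq500. Binding signal is a hexamer's read frequency for a factor divided by its frequency for the tag-only sample.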

The next experiment has as its target ETV5 (Homo sapiens, UniProt P41161 1-510). Conditions: protein: recombinant; tags: N-terminal GST; dsDNA, one strand shown. The method, boiled down:
as §1

The target of another experiment is HSF1 (Homo sapiens, UniProt Q00613 1-529). To be noted: protein: recombinant; tags: N-terminal GST; chain copies: 3; dsDNA, one strand shown. An outline of the steps: as §1
For a further experiment, the target named is T2, SPIC (Homo sapiens, UniProt Q8N5J4 1-248).
T2 sequence: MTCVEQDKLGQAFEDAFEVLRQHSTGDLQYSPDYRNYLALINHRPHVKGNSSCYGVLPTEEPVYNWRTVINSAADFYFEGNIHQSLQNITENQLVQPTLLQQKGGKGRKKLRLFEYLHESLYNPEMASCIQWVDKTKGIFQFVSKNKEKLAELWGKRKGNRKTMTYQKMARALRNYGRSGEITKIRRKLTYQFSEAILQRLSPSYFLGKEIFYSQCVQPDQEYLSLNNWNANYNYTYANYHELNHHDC
Conditions: protein: recombinant; tags: N-terminal GST; dsDNA, one strand shown. An outline of the steps: as §1

In a further experiment the target is ELF4 (Homo sapiens, UniProt Q99607 1-663). To be noted: protein: recombinant; tags: N-terminal GST; dsDNA, one strand shown. An outline of the steps:
as §1

The target of a further experiment is T3, ELK4 (Homo sapiens, UniProt P28324-2 1-405).
T3 sequence: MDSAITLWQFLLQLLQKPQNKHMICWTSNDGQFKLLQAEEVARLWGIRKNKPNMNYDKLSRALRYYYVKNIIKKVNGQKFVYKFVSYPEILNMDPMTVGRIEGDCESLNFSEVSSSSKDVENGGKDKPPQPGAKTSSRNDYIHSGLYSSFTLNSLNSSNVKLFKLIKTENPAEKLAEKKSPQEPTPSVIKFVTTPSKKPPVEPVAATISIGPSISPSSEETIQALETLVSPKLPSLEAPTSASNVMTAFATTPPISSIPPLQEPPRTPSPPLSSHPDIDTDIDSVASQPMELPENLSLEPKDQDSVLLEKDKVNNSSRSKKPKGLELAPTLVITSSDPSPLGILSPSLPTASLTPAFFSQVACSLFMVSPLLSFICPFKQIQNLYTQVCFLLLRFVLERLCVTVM
Conditions: protein: recombinant; tags: N-terminal GST; dsDNA, one strand shown. An outline of the steps:
as §1

A further experiment deals with T4, ETV2 (Homo sapiens, UniProt O00321 1-342).
T4 sequence: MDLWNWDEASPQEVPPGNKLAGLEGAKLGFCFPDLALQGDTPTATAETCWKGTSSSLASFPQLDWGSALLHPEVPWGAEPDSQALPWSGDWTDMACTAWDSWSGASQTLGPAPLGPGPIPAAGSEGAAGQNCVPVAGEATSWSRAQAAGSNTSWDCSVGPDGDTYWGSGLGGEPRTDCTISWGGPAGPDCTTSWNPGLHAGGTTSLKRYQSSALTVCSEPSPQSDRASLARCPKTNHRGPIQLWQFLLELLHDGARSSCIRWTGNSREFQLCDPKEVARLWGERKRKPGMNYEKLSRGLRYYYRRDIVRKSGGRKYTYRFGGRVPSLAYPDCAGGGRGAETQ
Conditions: protein: recombinant; tags: N-terminal GST; dsDNA, one strand shown. The method, boiled down: as §1

A further experiment addresses T5, ELF3 (Homo sapiens, UniProt P78545 1-371).
T5 sequence: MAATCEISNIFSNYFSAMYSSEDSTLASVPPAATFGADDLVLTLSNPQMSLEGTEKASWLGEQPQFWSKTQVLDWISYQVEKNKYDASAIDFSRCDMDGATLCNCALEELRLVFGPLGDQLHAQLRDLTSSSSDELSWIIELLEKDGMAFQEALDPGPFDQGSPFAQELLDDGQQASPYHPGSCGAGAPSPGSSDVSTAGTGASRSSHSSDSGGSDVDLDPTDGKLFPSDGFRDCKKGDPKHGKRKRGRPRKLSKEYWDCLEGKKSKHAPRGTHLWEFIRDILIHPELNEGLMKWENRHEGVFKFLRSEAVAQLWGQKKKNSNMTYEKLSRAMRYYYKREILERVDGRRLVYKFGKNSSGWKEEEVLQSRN
To be noted: protein: recombinant; tags: N-terminal GST; dsDNA, one strand shown. The method, boiled down:
as §1

The target of another experiment is CRX (Homo sapiens, UniProt O43186 1-299). To be noted: protein: recombinant; tags: N-terminal GST; dsDNA, one strand shown. An outline of the steps:
as §1

A further experiment addresses ETV1 (Homo sapiens, UniProt P50549 1-477). To be noted: protein: recombinant; tags: N-terminal GST; dsDNA, one strand shown. An outline of the steps:
as §1

In the next experiment the target is T6, ERF (Homo sapiens, UniProt P50548 1-548).
T6 sequence: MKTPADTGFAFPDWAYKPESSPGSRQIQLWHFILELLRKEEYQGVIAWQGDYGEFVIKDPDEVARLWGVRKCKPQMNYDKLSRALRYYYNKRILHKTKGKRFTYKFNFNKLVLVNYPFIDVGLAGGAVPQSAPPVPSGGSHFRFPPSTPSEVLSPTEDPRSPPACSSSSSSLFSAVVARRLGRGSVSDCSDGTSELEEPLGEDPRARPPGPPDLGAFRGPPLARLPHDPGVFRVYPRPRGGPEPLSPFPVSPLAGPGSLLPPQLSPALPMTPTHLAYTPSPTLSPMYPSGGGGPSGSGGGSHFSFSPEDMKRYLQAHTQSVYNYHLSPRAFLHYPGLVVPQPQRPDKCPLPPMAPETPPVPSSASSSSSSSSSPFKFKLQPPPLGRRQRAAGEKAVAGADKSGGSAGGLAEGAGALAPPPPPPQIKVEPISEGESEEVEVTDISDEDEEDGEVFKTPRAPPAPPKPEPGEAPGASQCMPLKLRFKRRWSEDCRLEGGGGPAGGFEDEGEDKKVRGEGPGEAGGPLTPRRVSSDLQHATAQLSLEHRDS
To be noted: protein: recombinant; tags: N-terminal GST; dsDNA, one strand shown. An outline of the steps: as §1

A further experiment deals with T7, ETV3L (Homo sapiens, UniProt Q6ZN32 1-361).
T7 sequence: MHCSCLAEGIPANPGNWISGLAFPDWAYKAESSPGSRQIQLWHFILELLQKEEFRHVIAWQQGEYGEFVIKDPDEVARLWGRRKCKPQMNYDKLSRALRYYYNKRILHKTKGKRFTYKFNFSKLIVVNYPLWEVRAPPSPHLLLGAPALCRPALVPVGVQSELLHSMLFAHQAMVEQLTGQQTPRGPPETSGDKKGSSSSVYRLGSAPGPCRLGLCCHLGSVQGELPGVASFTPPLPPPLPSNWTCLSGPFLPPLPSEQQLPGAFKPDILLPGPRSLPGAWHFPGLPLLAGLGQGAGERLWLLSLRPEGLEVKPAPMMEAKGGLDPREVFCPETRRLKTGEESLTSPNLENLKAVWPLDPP
To be noted: protein: recombinant; tags: N-terminal GST; dsDNA, one strand shown. An outline of the steps: as §1

The next experiment deals with T8, ETS2 (Homo sapiens, UniProt P15036 1-469).
T8 sequence: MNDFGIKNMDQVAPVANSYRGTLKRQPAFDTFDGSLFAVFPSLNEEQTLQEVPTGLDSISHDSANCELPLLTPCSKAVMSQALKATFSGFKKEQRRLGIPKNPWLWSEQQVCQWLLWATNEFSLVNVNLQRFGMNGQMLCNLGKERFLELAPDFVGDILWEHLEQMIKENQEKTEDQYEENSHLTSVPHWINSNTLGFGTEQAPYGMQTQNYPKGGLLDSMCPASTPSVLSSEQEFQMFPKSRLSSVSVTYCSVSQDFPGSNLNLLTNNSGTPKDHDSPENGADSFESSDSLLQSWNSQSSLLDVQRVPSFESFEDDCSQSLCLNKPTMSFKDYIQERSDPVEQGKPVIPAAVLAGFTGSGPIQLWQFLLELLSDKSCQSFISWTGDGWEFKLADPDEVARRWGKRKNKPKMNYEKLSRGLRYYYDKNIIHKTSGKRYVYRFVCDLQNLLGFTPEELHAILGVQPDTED
To be noted: protein: recombinant; tags: N-terminal GST; dsDNA, one strand shown. The method, boiled down:
as §1

Another experiment addresses T9, SPDEF (Homo sapiens, UniProt O95238 1-335).
T9 sequence: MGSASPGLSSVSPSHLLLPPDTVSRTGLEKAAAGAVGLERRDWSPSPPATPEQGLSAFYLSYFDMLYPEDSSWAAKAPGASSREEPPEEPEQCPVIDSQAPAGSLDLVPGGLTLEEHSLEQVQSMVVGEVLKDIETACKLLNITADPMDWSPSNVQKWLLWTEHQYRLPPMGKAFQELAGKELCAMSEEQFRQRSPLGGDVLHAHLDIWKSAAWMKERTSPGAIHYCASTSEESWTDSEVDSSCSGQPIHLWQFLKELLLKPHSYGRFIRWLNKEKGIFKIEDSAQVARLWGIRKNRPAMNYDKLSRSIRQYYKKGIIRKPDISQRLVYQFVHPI
Conditions: protein: recombinant; tags: N-terminal GST; dsDNA, one strand shown. An outline of the steps:
as §1

The next experiment has as its target T10, ETV7 (Homo sapiens, UniProt Q9Y603 1-341).
T10 sequence: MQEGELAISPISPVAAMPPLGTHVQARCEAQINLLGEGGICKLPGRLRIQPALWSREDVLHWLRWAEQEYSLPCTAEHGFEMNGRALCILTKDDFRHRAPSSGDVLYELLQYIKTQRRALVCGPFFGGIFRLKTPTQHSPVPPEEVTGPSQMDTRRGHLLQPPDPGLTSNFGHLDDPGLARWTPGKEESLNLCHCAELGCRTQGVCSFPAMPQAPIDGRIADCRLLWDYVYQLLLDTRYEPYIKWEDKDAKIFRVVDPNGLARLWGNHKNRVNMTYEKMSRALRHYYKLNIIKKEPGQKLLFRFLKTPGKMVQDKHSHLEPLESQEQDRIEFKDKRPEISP
Conditions: protein: recombinant; tags: N-terminal GST; dsDNA, one strand shown. The method, boiled down:
as §1

In another experiment the target is T11, ELF5 (Homo sapiens, UniProt Q9UKW6-2 1-255).
T11 sequence: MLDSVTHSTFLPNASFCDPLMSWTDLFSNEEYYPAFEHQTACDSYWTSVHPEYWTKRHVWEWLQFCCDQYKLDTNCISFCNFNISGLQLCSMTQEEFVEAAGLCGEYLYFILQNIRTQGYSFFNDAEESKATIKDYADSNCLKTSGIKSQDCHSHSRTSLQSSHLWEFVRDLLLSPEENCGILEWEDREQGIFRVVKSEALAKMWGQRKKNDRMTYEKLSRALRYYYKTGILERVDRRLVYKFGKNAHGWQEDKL
Conditions: protein: recombinant; tags: N-terminal GST; dsDNA, one strand shown. The method, boiled down:
as §1

A further experiment concerns the target T12, ETV3 (Homo sapiens, UniProt P41162-2 1-143).
T12 sequence: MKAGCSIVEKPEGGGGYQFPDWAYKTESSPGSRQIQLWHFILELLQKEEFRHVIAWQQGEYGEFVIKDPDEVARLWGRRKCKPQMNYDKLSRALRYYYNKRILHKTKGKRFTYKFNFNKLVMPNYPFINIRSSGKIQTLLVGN
To be noted: protein: recombinant; tags: N-terminal GST; dsDNA, one strand shown. An outline of the steps: as §1

In another experiment the target is ETV6 (Homo sapiens, UniProt P41212 1-452). Conditions: protein: recombinant; tags: N-terminal GST; dsDNA, one strand shown. An outline of the steps: as §1
Chain of ETV6 (P41212 whole entry): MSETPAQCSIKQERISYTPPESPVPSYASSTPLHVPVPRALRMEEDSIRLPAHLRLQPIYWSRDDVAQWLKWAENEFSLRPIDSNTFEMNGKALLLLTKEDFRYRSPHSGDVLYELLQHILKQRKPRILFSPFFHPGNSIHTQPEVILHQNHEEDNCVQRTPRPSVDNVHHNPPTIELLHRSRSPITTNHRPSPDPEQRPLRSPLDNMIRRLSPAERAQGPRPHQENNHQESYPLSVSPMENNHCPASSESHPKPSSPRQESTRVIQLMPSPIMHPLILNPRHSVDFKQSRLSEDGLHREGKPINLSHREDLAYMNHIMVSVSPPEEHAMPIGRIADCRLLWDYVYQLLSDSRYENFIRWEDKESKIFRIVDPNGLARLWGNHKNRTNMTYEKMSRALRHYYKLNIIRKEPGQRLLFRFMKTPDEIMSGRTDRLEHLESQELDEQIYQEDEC

Chain of CRX (O43186 whole entry): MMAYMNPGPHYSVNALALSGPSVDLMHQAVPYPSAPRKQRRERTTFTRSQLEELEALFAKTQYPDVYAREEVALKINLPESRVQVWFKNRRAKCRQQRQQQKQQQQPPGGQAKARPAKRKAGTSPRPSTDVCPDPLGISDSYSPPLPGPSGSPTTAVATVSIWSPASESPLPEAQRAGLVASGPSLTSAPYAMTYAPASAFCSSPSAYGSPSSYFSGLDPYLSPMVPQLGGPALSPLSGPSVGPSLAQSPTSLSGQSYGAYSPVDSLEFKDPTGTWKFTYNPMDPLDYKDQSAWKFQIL
Chain of HSF1 (Q00613 whole entry): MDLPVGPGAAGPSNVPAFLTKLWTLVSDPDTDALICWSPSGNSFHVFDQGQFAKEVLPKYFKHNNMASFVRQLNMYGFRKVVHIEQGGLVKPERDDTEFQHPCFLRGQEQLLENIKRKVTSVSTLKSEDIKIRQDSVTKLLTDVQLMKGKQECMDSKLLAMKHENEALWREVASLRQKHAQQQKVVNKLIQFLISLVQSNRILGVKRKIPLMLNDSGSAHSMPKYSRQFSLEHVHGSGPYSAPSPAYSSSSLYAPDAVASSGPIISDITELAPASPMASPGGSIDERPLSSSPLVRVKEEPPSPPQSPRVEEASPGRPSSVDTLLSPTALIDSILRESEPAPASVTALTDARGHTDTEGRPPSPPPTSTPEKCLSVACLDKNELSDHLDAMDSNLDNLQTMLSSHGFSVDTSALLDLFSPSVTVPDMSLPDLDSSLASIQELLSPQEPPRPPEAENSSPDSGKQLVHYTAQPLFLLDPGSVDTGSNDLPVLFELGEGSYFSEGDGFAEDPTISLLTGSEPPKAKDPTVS
Chain of ETV5 (P41161 whole entry): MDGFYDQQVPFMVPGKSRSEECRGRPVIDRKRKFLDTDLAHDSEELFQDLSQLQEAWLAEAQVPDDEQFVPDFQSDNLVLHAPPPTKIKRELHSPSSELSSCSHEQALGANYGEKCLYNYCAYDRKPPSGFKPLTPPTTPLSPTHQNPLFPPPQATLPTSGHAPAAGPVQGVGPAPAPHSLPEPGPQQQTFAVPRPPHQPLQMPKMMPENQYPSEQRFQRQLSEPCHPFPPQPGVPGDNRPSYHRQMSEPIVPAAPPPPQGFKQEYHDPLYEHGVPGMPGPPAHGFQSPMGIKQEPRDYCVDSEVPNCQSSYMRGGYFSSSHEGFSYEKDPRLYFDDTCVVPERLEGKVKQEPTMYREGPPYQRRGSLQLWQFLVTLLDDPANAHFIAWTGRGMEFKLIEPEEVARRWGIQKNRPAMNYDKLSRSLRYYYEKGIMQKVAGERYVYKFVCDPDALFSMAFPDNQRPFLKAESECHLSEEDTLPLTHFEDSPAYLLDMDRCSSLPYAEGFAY
Chain of ETV1 (P50549 whole entry): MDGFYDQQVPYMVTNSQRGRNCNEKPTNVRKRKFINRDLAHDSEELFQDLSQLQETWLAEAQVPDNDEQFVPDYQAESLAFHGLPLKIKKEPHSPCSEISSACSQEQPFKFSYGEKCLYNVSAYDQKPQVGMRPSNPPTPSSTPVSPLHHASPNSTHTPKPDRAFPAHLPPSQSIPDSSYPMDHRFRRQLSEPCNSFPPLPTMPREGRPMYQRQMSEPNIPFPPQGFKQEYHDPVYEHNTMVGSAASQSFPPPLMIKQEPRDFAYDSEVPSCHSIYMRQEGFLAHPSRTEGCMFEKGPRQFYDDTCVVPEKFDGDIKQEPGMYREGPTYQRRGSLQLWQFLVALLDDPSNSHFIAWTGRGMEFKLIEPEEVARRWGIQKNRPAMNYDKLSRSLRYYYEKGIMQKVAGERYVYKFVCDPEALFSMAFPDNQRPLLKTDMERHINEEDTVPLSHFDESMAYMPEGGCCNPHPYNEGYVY
Chain of ELF4 (Q99607 whole entry): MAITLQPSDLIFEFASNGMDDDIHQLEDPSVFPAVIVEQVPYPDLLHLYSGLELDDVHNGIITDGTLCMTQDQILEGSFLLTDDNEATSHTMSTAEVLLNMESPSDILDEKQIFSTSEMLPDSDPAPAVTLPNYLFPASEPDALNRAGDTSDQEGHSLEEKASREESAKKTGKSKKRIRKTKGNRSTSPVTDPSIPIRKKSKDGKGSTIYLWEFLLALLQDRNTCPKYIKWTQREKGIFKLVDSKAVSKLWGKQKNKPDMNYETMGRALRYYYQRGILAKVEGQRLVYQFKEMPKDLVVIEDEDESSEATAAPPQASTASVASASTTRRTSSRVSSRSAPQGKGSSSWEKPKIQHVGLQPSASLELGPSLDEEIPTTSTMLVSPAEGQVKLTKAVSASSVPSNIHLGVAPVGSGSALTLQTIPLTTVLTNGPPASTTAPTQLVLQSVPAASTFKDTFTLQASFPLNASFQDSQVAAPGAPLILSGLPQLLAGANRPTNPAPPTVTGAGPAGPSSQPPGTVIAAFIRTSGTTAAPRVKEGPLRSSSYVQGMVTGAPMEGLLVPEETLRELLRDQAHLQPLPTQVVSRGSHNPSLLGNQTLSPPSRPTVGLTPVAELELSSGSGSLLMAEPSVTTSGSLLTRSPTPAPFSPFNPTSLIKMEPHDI

Regarding TTCTCT, the binding signal is 1.22 fold enrichment (6-mer frequency, TF over GST control) in the experiment with FEV; 1.24 fold enrichment (6-mer frequency, TF over GST control) in the experiment with ETV5; 1.84 fold enrichment (6-mer frequency, TF over GST control) with HSF1; 1.16 fold enrichment (6-mer frequency, TF over GST control) with SPIC; 1.26 fold enrichment (6-mer frequency, TF over GST control) with ELF4; 1.33 fold enrichment (6-mer frequency, TF over GST control) with ELK4. Further, the binding signal was 1.29 fold enrichment (6-mer frequency, TF over GST control) with ETV2; 1.37 fold enrichment (6-mer frequency, TF over GST control) in the experiment with ELF3; 1.49 fold enrichment (6-mer frequency, TF over GST control) with CRX; 1.36 fold enrichment (6-mer frequency, TF over GST control) in the experiment with ETV1; 1.19 fold enrichment (6-mer frequency, TF over GST control) with ERF; 1.39 fold enrichment (6-mer frequency, TF over GST control) with ETV3L. For the same sequence, the binding signal in the experiment with ETS2 is 1.23 fold enrichment (6-mer frequency, TF over GST control); in the experiment with SPDEF it was 1.31 fold enrichment (6-mer frequency, TF over GST control); with ETV7, 1.26 fold enrichment (6-mer frequency, TF over GST control); in the experiment with ELF5, 1.35 fold enrichment (6-mer frequency, TF over GST control); in the experiment with ETV3 it was 1.3 fold enrichment (6-mer frequency, TF over GST control); with ETV6 it was 1.24 fold enrichment (6-mer frequency, TF over GST control).
